Experimental data reported in the supplement of paper PMC10849652.
About 8,800 targets were measured; listed, in parts, are those with a hit and a random draw of the rest. About 0.5% of all pairs of compound and target were hits.

Experiments:
Experiment in all cases: log2 fold change, soluble protein after heating vs DMSO (PISA); higher = thermal stabilisation; K562 lysate, 10 uM; active = over 0.2 and 3.5 SD of the protein, either way, in both replicates (recomputed)
erlotinib = compound: C#Cc1cccc(Nc2ncnc3cc(OCCOC)c(OCCOC)cc23)c1 [erlotinib]
In short: (§1)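 The values are log-two fold changes in thermal stability compared with solvent controls and come from duplicates. They were obtained by TMTpro 16plex LC-MS/MS, with channel sums equalised, on the supernatant after 21,000xg for 90 min. That supernatant came from crude K562 extract at 1 mg/mL protein treated with 10 μM compound for 30 min, heated for 3 min across 48°C-58°C, pooled and brought to 0.5% NP-40 at 4°C.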

[1] = compound: C/C(=N\NC(=O)C1=CC(=CC=C1)S(=O)(=O)N2CCOCC2)/C3=C(C=CC(=C3)Cl)O
In short: as §1

[2] = compound: C1=CC(=CC=C1C2=NC3=C(N2)C=C(C=C3)C(=O)N)OC4=CC=C(C=C4)Cl
In short: as §1

[3] = compound: C1=CC2=C(C=CC(=C2)/C=C\3/C(=O)NC(=NCC4=CC=CS4)S3)N=C1
In short: as §1

[4] = compound: C1=CC2=NC=CN=C2C=C1/C=C/3\C(=O)NC(=O)S3
In short: as §1

[5] = compound: C1=CC=C(C=C1)C2=NC(=C(N2)C3=CC=NC=C3)C4=CC(=C(C=C4)Cl)O
In short: as §1

[6] = compound: C1=CC=C2C(=C1)C3=NNC4=CC=CC(=C43)C2=O
In short: as §1

[7] = compound: C1CCN(C1)C(=O)NC2=CC=CC(=C2)NC3=NC=C(C(=N3)NCCC4=CN=CN4)Br
In short: as §1

[8] = compound: C1CN(CCC1(CC2=CC=C(C=C2)Cl)N)C3=NC=NC4=C3C=CN4
In short: as §1

IRAK-1-4 Inhibitor I = compound: C1COCCN1CCN2C3=CC=CC=C3N=C2NC(=O)C4=CC(=CC=C4)[N+](=O)[O-] [IRAK-1-4 Inhibitor I]
In short: as §1

ibrutinib = compound: C=CC(=O)N1CCC[C@@H](n2nc(-c3ccc(Oc4ccccc4)cc3)c3c(N)ncnc32)C1 [ibrutinib]
In short: as §1

[9] = compound: CC(=O)c1cnc2ccc(-c3cc(Cl)c(O)c(Cl)c3)nc2c1N[C@H]1CC[C@H](CN(C)C)CC1
In short: as §1

ralimetinib = compound: CC(C)(C)Cn1c(N)nc2ccc(-c3[nH]c(C(C)(C)C)nc3-c3ccc(F)cc3)nc21 [ralimetinib]
In short: as §1

[10] = compound: CC(C)(O)CC(=O)NCCn1ccc2ncnc(Nc3ccc(Oc4cccc(C(F)(F)F)c4)c(Cl)c3)c21
In short: as §1

[11] = compound: CC(C)C1=C2N=C(C=C(N2N=C1)NCC3=CC=CC=C3)NCCCCCCN
In short: as §1

[12] = compound: CC1=C(C(CC(=O)N1)C2=CC=C(C=C2)C(F)(F)F)C(=O)NC3=C(C=C4C(=C3)C=NN4)F
In short: as §1

[13] = compound: CC1=C(C2=C(C=C1)C(=O)C3=CC=CC=C3N2CCCN)C
In short: as §1

[14] = compound: CC1=C(C=C(C=C1)NC(=O)C2=CC(=CC=C2)C(C)(C)C#N)NC3=CC4=C(C=C3)N=CN(C4=O)C
In short: as §1

[15] = compound: CC1=C(C=C(C=C1)NC(=O)C2=CC(=CC=C2)N(C)C)NC(=O)C3=CC=C(C=C3)O
In short: as §1

[16] = compound: CC1=CC=C(C=C1)SC2=C3C=C(SC3=CN=C2)C(=O)N
In short: as §1

Measured: log2 fold change

NONO (UniProt Q15233)
Chain of UniProt Q15233 (Q15233 whole entry, looked up): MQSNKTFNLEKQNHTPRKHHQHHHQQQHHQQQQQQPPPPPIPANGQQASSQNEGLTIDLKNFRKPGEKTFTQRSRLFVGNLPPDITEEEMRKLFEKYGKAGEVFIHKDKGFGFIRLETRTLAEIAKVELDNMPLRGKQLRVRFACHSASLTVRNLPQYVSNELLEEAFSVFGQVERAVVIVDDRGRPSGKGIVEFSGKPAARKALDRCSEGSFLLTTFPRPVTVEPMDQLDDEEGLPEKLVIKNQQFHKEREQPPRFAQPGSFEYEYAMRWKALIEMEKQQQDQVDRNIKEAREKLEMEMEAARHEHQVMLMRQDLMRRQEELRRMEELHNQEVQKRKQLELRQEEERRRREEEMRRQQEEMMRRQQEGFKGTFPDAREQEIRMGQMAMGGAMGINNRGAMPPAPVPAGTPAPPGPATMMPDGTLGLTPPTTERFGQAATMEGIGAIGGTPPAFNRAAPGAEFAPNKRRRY
inactive: erlotinib 0.021 | [1] -0.048 | [2] 0 | [3] -0.006 | [4] -0.017 | [5] 0.025 | [6] -0.027 | [7] 0.014 | [8] 0.002 | IRAK-1-4 Inhibitor I 0.005 | ibrutinib -0.013 | [9] 0.006 | ralimetinib 0.008 | [10] -0.002 | [11] 0.006 | [12] -0.006 | [13] -0.006 | [14] -0.016 | [15] 0.015 | [16] 0.014

PAN2 isoform 2 (UniProt Q504Q3)
Chain of UniProt Q504Q3 (Q504Q3 whole entry, looked up): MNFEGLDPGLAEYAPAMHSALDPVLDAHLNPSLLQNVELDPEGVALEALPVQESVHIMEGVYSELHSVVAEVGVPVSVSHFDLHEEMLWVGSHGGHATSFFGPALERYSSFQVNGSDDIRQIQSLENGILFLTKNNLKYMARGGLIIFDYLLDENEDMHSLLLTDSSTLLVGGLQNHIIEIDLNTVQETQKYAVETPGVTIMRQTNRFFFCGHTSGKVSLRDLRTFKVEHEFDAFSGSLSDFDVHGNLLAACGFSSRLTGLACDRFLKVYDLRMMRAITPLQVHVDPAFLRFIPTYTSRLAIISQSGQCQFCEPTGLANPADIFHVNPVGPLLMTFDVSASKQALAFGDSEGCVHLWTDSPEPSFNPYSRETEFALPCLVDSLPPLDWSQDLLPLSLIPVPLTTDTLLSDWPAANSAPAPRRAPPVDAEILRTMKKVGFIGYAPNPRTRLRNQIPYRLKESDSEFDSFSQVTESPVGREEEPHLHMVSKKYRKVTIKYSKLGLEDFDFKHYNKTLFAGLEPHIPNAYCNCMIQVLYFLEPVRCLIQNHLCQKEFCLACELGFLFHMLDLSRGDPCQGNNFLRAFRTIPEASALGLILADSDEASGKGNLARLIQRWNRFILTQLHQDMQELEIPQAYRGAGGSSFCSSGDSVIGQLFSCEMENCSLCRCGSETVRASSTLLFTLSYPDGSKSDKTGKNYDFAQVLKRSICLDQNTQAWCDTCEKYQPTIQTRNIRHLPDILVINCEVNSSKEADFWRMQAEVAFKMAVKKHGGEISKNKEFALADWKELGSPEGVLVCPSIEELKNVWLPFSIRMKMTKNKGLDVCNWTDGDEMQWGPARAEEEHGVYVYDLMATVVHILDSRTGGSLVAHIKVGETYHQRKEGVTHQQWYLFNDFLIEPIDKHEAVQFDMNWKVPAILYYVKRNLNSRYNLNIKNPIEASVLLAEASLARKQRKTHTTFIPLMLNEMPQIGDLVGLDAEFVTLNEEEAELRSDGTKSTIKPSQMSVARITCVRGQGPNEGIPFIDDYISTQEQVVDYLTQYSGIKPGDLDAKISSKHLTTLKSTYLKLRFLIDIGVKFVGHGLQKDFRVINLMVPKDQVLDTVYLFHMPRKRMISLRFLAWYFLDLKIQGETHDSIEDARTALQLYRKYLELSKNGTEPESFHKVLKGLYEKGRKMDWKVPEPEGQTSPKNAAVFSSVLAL
inactive: erlotinib 0 | [1] -0.007 | [2] -0.015 | [3] -0.005 | [4] 0.052 | [5] 0.03 | [6] 0 | [7] -0.017 | [8] -0.031 | IRAK-1-4 Inhibitor I 0.006 | ibrutinib -0.141 | [9] 0.036 | ralimetinib 0.022 | [10] -0.022 | [11] -0.025 | [12] 0.022 | [13] 0.015 | [14] 0.012 | [15] -0.038 | [16] 0.027

NUCB2 (UniProt P80303)
Chain of UniProt P80303 (P80303 whole entry, looked up): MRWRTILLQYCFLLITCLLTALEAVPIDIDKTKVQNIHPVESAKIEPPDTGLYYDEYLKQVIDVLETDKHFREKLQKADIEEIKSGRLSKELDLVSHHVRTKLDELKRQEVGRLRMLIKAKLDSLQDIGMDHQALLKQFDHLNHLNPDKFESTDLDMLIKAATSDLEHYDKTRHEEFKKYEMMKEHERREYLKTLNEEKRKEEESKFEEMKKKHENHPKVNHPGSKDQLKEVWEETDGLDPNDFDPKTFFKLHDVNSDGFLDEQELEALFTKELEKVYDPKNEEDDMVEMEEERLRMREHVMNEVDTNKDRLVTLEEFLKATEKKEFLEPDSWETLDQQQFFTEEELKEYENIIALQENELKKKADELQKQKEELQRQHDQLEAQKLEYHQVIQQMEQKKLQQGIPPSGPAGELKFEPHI
inactive: erlotinib -0.003 | [1] 0.018 | [2] 0.014 | [3] -0.018 | [4] 0.011 | [5] -0.015 | [6] -0.017 | [7] 0.003 | [8] 0.003 | IRAK-1-4 Inhibitor I 0.007 | ibrutinib 0.025 | [9] 0.002 | ralimetinib -0.023 | [10] 0.01 | [11] 0.009 | [12] 0.04 | [13] -0.006 | [14] 0 | [15] -0.015 | [16] -0.014

PAK1 (UniProt Q13153)
inactive: erlotinib 0.043 | [1] 0.018 | [2] 0.01 | [3] -0.017 | [4] 0.01 | [5] -0.014 | [6] 0.018 | [7] 0.028 | [8] 0.041 | IRAK-1-4 Inhibitor I -0.007 | ibrutinib 0.067 | [9] -0.011 | ralimetinib 0.001 | [10] 0.004 | [11] -0.108 | [12] -0.003 | [13] -0.018 | [14] 0.041 | [15] 0.008 | [16] 0.009

NAP1L5 (UniProt Q96NT1)
Chain of UniProt Q96NT1 (Q96NT1 whole entry, looked up): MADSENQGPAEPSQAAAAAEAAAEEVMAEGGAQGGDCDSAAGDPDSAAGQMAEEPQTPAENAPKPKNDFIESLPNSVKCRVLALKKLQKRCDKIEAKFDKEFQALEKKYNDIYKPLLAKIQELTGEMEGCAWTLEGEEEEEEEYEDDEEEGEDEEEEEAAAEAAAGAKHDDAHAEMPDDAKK
inactive: erlotinib -0.003 | [1] -0.023 | [2] 0.017 | [3] -0.014 | [4] -0.014 | [5] 0.084 | [6] -0.116 | [7] -0.057 | [8] 0 | IRAK-1-4 Inhibitor I -0.059 | ibrutinib -0.056 | [9] 0.018 | ralimetinib -0.034 | [10] 0.034 | [11] -0.037 | [12] -0.036 | [13] -0.045 | [14] -0.13 | [15] -0.036 | [16] -0.009

PAXBP1 (UniProt Q9Y5B6)
Chain of UniProt Q9Y5B6 (Q9Y5B6 whole entry, looked up): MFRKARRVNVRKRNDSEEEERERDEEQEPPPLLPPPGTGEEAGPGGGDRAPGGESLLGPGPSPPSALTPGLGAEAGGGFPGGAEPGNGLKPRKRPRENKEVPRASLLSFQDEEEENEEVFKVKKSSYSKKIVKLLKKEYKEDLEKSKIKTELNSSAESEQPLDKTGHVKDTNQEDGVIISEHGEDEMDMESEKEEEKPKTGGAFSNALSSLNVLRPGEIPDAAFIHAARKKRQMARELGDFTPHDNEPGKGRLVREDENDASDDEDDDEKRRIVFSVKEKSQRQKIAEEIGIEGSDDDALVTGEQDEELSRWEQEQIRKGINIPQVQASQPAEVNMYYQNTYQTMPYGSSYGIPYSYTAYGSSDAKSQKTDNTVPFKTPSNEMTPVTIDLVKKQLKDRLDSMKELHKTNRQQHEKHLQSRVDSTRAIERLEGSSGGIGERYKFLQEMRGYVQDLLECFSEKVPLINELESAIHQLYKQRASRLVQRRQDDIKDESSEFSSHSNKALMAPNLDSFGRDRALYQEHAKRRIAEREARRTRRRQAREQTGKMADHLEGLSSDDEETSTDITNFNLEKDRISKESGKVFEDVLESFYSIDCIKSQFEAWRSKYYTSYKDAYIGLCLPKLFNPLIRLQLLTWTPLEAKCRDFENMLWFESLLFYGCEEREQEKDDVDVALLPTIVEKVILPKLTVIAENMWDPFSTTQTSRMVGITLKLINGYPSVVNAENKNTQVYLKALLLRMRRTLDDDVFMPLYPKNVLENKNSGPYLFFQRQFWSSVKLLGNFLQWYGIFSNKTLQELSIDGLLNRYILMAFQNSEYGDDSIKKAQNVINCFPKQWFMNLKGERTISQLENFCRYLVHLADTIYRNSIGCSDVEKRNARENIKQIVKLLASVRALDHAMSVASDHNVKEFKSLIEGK
inactive: erlotinib 0.019 | [1] -0.035 | [2] 0.025 | [3] -0.01 | [4] 0.018 | [5] 0.026 | [6] -0.04 | [7] -0.022 | [8] 0.029 | IRAK-1-4 Inhibitor I 0.013 | ibrutinib -0.004 | [9] 0.019 | ralimetinib 0.027 | [10] -0.015 | [11] 0.006 | [12] -0.024 | [13] 0.007 | [14] -0.007 | [15] 0.077 | [16] 0.032

NIPBL (UniProt Q6KC79)
inactive: erlotinib -0.025 | [1] 0.044 | [2] -0.003 | [3] 0.009 | [4] 0.005 | [5] -0.013 | [6] 0.003 | [7] -0.014 | [8] 0.007 | IRAK-1-4 Inhibitor I -0.043 | ibrutinib 0.026 | [9] 0.008 | ralimetinib 0.035 | [10] -0.016 | [11] 0.036 | [12] 0.007 | [13] -0.025 | [14] -0.03 | [15] -0.044 | [16] 0.021

NFATC1 (UniProt O95644)
inactive: erlotinib -0.002 | [1] -0.431 | [2] 0.045 | [3] -0.04 | [4] -0.02 | [5] 0.065 | [6] 0.009 | [7] 0.044 | [8] 0.092 | IRAK-1-4 Inhibitor I 0.077 | ibrutinib 0.011 | [9] 0.06 | ralimetinib -0.004 | [10] -0.067 | [11] -0.038 | [12] 0.031 | [13] -0.047 | [14] 0.094 | [15] -0.015 | [16] -0.052

NEDD8 (UniProt Q15843)
Chain of UniProt Q15843 (Q15843 whole entry, looked up): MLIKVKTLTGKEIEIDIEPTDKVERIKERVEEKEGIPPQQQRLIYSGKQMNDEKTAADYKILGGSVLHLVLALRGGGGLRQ
inactive: erlotinib 0.018 | [1] -0.019 | [2] 0 | [3] 0.031 | [4] -0.047 | [5] 0.011 | [6] -0.053 | [7] 0.026 | [8] 0.07 | IRAK-1-4 Inhibitor I 0 | ibrutinib 0.059 | [9] -0.013 | ralimetinib -0.001 | [10] 0 | [11] 0.011 | [12] -0.01 | [13] 0.005 | [14] 0.077 | [15] 0.025 | [16] -0.029

NEK7 (UniProt Q8TDX7)
Chain of UniProt Q8TDX7 (Q8TDX7 whole entry, looked up): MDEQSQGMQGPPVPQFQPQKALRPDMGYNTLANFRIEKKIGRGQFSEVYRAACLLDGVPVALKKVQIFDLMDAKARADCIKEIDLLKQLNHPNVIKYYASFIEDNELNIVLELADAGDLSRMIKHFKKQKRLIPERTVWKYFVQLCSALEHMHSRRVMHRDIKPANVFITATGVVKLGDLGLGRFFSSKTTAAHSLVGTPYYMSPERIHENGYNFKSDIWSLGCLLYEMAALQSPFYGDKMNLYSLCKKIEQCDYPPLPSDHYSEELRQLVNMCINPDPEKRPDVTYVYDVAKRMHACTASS
inactive: erlotinib -0.004 | [1] 0.042 | [2] -0.083 | [3] 0 | [4] 0.01 | [5] 0.053 | [6] 0.103 | [7] 0.011 | [8] -0.005 | IRAK-1-4 Inhibitor I 0.032 | ibrutinib 0.041 | [9] -0.041 | ralimetinib 0.063 | [10] -0.016 | [11] 0.034 | [12] -0.015 | [13] -0.048 | [14] -0.043 | [15] 0.053 | [16] 0.002

NFKBIE (UniProt O00221)
inactive: erlotinib 0.014 | [1] -0.009 | [2] -0.117 | [3] 0.059 | [4] -0.022 | [5] 0.059 | [6] -0.026 | [7] -0.078 | [8] 0.081 | IRAK-1-4 Inhibitor I 0.119 | ibrutinib -0.018 | [9] 0.054 | ralimetinib -0.008 | [10] -0.059 | [11] -0.05 | [12] 0.015 | [13] -0.044 | [14] 0.027 | [15] 0.05 | [16] 0.018

PAFAH1B3 (UniProt Q15102)
Chain of UniProt Q15102 (Q15102 whole entry, looked up): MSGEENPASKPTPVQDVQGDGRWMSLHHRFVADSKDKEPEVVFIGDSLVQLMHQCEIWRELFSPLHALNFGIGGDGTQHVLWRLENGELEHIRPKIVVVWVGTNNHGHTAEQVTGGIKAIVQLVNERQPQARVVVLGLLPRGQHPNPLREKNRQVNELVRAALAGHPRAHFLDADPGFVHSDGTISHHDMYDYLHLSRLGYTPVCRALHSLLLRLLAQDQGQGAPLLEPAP
inactive: erlotinib 0.037 | [1] 0.032 | [2] -0.017 | [3] -0.017 | [4] 0.022 | [5] -0.009 | [6] 0.005 | [7] 0.025 | [8] 0.027 | IRAK-1-4 Inhibitor I 0.005 | ibrutinib 0.073 | [9] -0.004 | ralimetinib 0.003 | [10] -0.01 | [11] 0.015 | [12] -0.026 | [13] 0.014 | [14] -0.002 | [15] 0.02 | [16] 0.006

NPLOC4 isoform 2 (UniProt Q8TAT6)
inactive: erlotinib -0.022 | [1] 0.032 | [2] -0.004 | [3] 0.001 | [4] -0.012 | [5] 0.011 | [6] -0.016 | [7] -0.012 | [8] 0.007 | IRAK-1-4 Inhibitor I 0.001 | ibrutinib -0.016 | [9] -0.015 | ralimetinib -0.01 | [10] -0.003 | [11] 0.027 | [12] -0.005 | [13] -0.009 | [14] 0.062 | [15] 0.018 | [16] -0.015

PANK1 (UniProt Q8TE04)
Chain of UniProt Q8TE04 (Q8TE04 whole entry, looked up): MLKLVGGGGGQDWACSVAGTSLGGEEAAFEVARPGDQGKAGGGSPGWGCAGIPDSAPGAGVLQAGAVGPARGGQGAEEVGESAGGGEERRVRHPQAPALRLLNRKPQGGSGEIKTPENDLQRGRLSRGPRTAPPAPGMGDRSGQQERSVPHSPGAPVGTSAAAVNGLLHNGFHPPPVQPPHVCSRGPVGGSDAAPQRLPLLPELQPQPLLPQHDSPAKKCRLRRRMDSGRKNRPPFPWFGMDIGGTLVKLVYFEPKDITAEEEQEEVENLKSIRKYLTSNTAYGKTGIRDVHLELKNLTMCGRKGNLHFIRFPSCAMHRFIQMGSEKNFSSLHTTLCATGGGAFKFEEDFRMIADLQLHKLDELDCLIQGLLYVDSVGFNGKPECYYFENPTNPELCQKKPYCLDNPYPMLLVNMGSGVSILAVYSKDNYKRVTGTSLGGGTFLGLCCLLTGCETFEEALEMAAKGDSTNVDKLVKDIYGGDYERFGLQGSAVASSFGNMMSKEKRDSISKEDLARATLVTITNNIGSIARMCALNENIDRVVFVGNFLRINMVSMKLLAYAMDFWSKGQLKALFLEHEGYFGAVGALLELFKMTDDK
inactive: erlotinib -0.003 | [1] -0.048 | [2] 0.033 | [3] 0.026 | [4] 0.098 | [5] 0.015 | [6] -0.069 | [7] -0.036 | [8] 0.054 | IRAK-1-4 Inhibitor I -0.061 | ibrutinib -0.031 | [9] -0.007 | ralimetinib 0.04 | [10] -0.003 | [11] -0.079 | [12] 0.045 | [13] -0.068 | [14] -0.035 | [15] -0.025 | [16] 0.064

NELFCD (UniProt Q8IXH7)
inactive: erlotinib 0.034 | [1] 0.015 | [2] 0.007 | [3] 0.031 | [4] -0.019 | [5] -0.019 | [6] -0.044 | [7] -0.004 | [8] 0.023 | IRAK-1-4 Inhibitor I -0.036 | ibrutinib 0.039 | [9] 0.013 | ralimetinib 0.019 | [10] -0.043 | [11] 0.009 | [12] 0.007 | [13] 0.013 | [14] 0.011 | [15] 0.049 | [16] -0.02

MTFP1 (UniProt Q9UDX5)
Chain of UniProt Q9UDX5 (Q9UDX5 whole entry, looked up): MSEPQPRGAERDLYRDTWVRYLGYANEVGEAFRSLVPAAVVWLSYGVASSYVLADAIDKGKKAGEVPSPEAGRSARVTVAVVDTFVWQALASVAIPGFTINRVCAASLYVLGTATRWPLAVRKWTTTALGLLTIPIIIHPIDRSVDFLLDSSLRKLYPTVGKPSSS
inactive: erlotinib -0.006 | [1] 0.092 | [2] 0.035 | [3] 0.041 | [4] -0.043 | [5] -0.003 | [6] 0.081 | [7] -0.044 | [8] 0.044 | IRAK-1-4 Inhibitor I -0.058 | ibrutinib 0.097 | [9] -0.065 | ralimetinib -0.017 | [10] 0.079 | [11] -0.058 | [12] 0.018 | [13] 0.009 | [14] -0.011 | [15] -0.048 | [16] -0.001
